From PubChem BioAssay (NCI)
Compounds without any hit were thinned out: in the full panel of roughly 83,000, 20% have a hit.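 Single-concentration screen, 48 h exposure, 96-well plates. Endpoint: percent growth. Below 10 = active.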 Activity calls are given as the source filed them.

Tested on: HL-60(TB) leukemia
Experiment: NCI-60 one-dose screen, 48 h (100 = growth as untreated, 0 = no growth, -100 = all killed)
Conditions: 10 µM unless noted

| Structure (SMILES) | growth |
| --- | --- |
| Nc1nc(N)c2c(n1)NC1(C=C(O)c3ccccc31)C1=C(N2)c2ccccc2C1=O (centres undefined) | 71% (inactive) |
| CCCCOc1nc2c(C)cccc2cc1C1CNC(=O)c2ccccc2N1 (centres undefined) | 26.2% (inactive) |
| CCCOC(=O)N[C@H]1CCc2cc(OC)c(OC)c(OC)c2-c2ccc(SC)c(=O)cc21 | -39.7% (active) |
| Brc1ccsc1Br | 102% (inactive) |
| Cc1cc(C)cc(NCCC#N)c1 | 84.9% (inactive) |
| CC1(C)CC[C@]2(CO)CC[C@]3(C)[C@H](CC[C@@H]4[C@@]5(C)CCCNC(C)(C)[C@@H]5CC[C@]43C)[C@H]2[C@H]1O | 57.8% (inactive) |
| CC(C)C(NC(=O)C1(NC(=O)OCc2ccccc2)CCCC1)C(=O)O (centres undefined) | 90.8% (inactive) |
| C[n+]1c(/C=C/c2ccc([N+](=O)[O-])cc2)ccc2ccccc21 | 99.3% (inactive) |
| O=C(CSc1nnc(-c2ccc(Cl)cc2)o1)Nc1ccc(C(=O)/C=C/c2ccccc2)cc1 | 97.1% (inactive) |
| C=CCn1c(-c2ccc(-c3nc4ccc(C)cc4[nH]3)cc2)n[nH]c1=S | 110% (inactive) |
| COC(=O)/C=C1/SC(=Nc2ccc([N+](=O)[O-])cc2)N(CCc2c[nH]c3ccccc23)C1=O | 69.8% (inactive) |
| CN(C)CCNC(=O)c1ccc(-c2nc3ccc4[nH]ncc4c3c3c2C2CCC3C2)cc1 (centres undefined) | -20.6% (active) |
| COc1cc(C2CC(c3ccc(Cl)cc3)=NN2C(C)=O)ccc1Oc1nc2c(c(=O)n(C)c(=O)n2C)n1C (centres undefined) | 94.2% (inactive) |
| O=c1oc2c(cnc3ccccc32)cc1-c1cccs1 | 98.2% (inactive) |
